# Reference: ChEMBL document CHEMBL4513216, “Probing the Open Global Health Chemical Diversity Library for Multistage-Active Starting Points for Next-Generation Antimalarials” (ACS Infect Dis, 2020)
# Screen size: about 69,000 compounds; about 8,600 (12%) showed an effect of 50% or more. Shown is part of a subset that was picked to be rich in strong results.
# System: Plasmodium berghei
# Assay: Screen against P. berghei liver stage (PbLuc), transformed with Luciferase, at 10uM
# Type: functional, HepG2
# Conditions: tested at 10 uM
row,Structure (SMILES),INHIBITION
1,CCOc1nc2cnccc2n(CC(=O)NCCc2ccccc2)c1=O,33.9%
2,CN(Cc1cccc(O)c1)CC1CCCN(CCc2ccc(Cl)cc2)C1 (stereo not given),73.5%
3,NC(=O)C1CCCN(c2ccc(CNC(=O)c3cnsn3)cc2)C1 (stereo not given),60.5%
4,O=C(O)C1CCCN1c1nc(-c2ccc(Cl)cc2)cc(C(F)(F)F)n1 (stereo not given),26.7%
5,O=C(C1CCCC1)N1CCCC([C@@H]2C[C@H](C(F)F)n3ncnc3N2)C1 (stereo not given in full),0.788%
6,CCC[C@H]1CN(S(C)(=O)=O)C[C@@H]1NC(=O)Cc1ccc(F)cc1C,30.3%
7,Cc1cccc(CN2CCC3(CCCN(Cc4cnn(C)c4)C3)C2=O)n1 (stereo not given),0.618%
8,Cc1noc(C)c1CN1C(=O)[C@@H]2CC[C@H]1CN(C(=O)c1cscn1)C2,45%
9,O=C(COC1CCCC1)Nc1ncn(CC(=O)N2CCCCCC2)n1,8.75%
10,Cc1cnc(C2(C)CCN(Cc3csc(C)n3)CC2)s1,6.32%
11,O=C(NCC1CC1)[C@H]1C[C@@H]2CCN(CCc3ccccc3)C[C@H]2O1,54.4%
12,CCOc1ncccc1C(=O)N1CCCC1c1c(C)nn(C)c1Cl (stereo not given),-19.9%
13,Cc1cc(OC(F)F)c(C(=O)N2CC[C@H](O)C2)s1,3.58%
14,O=C(c1ccc2[nH]ccc2c1)N1CC[C@@H]2CN(CC3CC3)CCO[C@@H]2C1,60.2%
15,CCn1ccnc1CN1CCN(C(C)C(=O)NCc2ccco2)CC1 (stereo not given),18.6%
16,CNc1ncccc1CN1CCN(C(C)=O)CC(C(N)=O)C1 (stereo not given),-61.5%
17,Cc1cccc(NC2CCN(C(=O)Nc3ccc(F)cc3C)CC2)n1,-0.113%
18,COc1ccc(-c2cc[nH]n2)cc1CNC1CCCC1,72.1%
19,Cc1nn(C)c(N(C)C)c1CNCc1nnc2n1CCCCC2,-7.94%
20,CS(=O)(=O)c1ccc(CNC2CCCN(c3cccnn3)C2)cc1 (stereo not given),39.5%
21,N#Cc1cccnc1N1CCC(C2CCCCCN2C(N)=O)CC1 (stereo not given),-5.567%
22,CN(C)CCN(CC1CCCO1)C(=O)Cc1cn2ccccc2n1 (stereo not given),28.7%
23,c1ccc(C[C@H]2CN(Cc3nccs3)CC[C@H]2OCC2CC2)cc1,50%
24,C=CNC(=O)c1nnc2ccc(N3CCOCC3)cc2n1,11%
25,O=c1cc(-c2ccccc2)nc2n1CCCCC2,49%
26,Cn1cc(N2CCC3(CCN(Cc4nccs4)C3)C2=O)cn1 (stereo not given),26.2%
27,CN1CCN(Cc2cnc3n2CCN(C(=O)c2cnccn2)C3)CC1,20.6%
28,CC1=C(C(=O)N(C)Cc2n[nH]c3c2CCCCC3)C(C)NC(=O)N1 (stereo not given),17.5%

row,Structure (SMILES),INHIBITION
1,COc1ccccc1-c1noc(CNc2ccc(F)cc2OCCO)n1,13.7%
2,Cc1[nH]c2ccccc2c1-c1ccnc(N[C@@H](CO)C(C)C)n1,36.7%
3,O=C(NC1CCOCC1)c1cccc(C2CCCNC2)c1 (stereo not given),27.7%
4,Cc1cccc(CN2CCc3[nH]nc(C(=O)N(C)C)c3C2)n1,-45.5%
5,Cn1ncc(Cl)c1C(=O)N1CCC(c2nnsc2S(C)(=O)=O)CC1,-9.2465%
6,CC(C)c1noc(CCCC(=O)N2CCN(Cc3ccccn3)CC2)n1,40%
7,O=C(c1cc2c(s1)CCCC2)N1CCc2nc(C3CCCN3)ncc2C1 (stereo not given),49.6%
8,CC(C)NC(=O)C1Cc2nc(-c3ccsc3)sc2N1CC1CC1 (stereo not given),23.3%
9,O=C(Nc1cnccn1)[C@H]1COC[C@H]2CN(C3CCCC3)C[C@H]21,-14.6%
10,COCCCNC(=O)Nc1cccc2c1CCN(S(C)(=O)=O)C2,17.5%
11,COc1cccc(-c2cnc3n2CCC32CCN(S(C)(=O)=O)CC2)c1,39.3%
12,COC[C@H]1CN(CC2CC2)C(=O)[C@@H]2CCN(Cc3ccoc3)CC[C@H]12,11.3%
13,CCOCC1(CNCc2cc(O)c3cc(C)ccc3n2)CC1,35.4%
14,CN1CC(=O)N(c2ccsc2)CC12CCN(S(=O)(=O)C1CC1)C2 (stereo not given),-6.23%
15,c1nc2c(c(C3CC3)n1)CCN(CC1CCOC1)CC2 (stereo not given),13.6%
16,Cn1ccnc1CN1CCN(CC(O)c2ccc(F)cc2)CC1 (stereo not given),-18%
17,COCc1noc(-c2ccc(N3CCCCC3CCCO)nc2)n1 (stereo not given),35.8%
18,Cc1cnc(C(=O)N2CCN(Cc3csc(C)n3)CC2)cn1,-26.1%
19,CCS(=O)(=O)N[C@@H]1CN(Cc2cc(C)on2)C[C@@H]2CCCO[C@@H]21,21%
20,CCCn1ncc(-c2ccnc(NC3CC(C)(C)NC(C)(C)C3)n2)c1C,80.1%
21,Fc1ccc(CN2CCC3(CCCN(c4nncs4)C3)C2)cc1 (stereo not given),-11.6%
22,O=C(NC[C@H]1OC[C@@H](NC2CCC2)[C@@H]1O)Nc1ccccc1,41.9%
23,CCCN1Cc2ccccc2NC(=O)C12CCNC2 (stereo not given),38.3%
24,Cc1cc(C(F)(F)F)n2nc(C3CCCN(S(C)(=O)=O)C3)cc2n1 (stereo not given),26.475%
25,CNS(=O)(=O)c1ccc(CN(C)Cc2nc3ccc(F)cc3[nH]2)cc1,29%
26,Cc1cc(C)n(Cc2cccc(C(=O)N(CCC#N)CCC#N)c2)n1,56%
27,CC(CNC(=O)c1cnc[nH]1)Oc1ccccc1Br (stereo not given),57.2%
